Records with an inconclusive call do not appear. Unmarked numbers belong to inactive results. Calls of active or inactive are those of the source. The call rests on the fitted dose curve; in most records, active means well fitted cell-killing curve with a large enough effect in the repeat runs; inconclusive means weak or mixed curves; inactive means no such curve, though single readings can be large or run the other way. Non-standard residues stand in square brackets, D forms with d. Residues, ends and D or L forms follow the SMILES beside them. *: point of attachment. Sta = CC(C)C[C@H](N)[C@@H](O)CC(=O)O; Isovaleryl = CC(C)CC(=O)*
Assay: qHTS assay to identify small molecule agonists of the peroxisome proliferator-activated receptor delta (PPARd) signaling pathway - cell viability counter screen (AID 743211); further: nearly all actives have a fitted effect of over 55% in size
Details: PPARd-bla HEK293H viability, CellTiter-Glo luminescence, 17 h; series mostly up to 62.6 µM
Text: U.S. Tox21 Program National Center for Advancing Translational Sciences [NCATS] NIH Chemical Genomics Center [NCGC] U.S. Environmental Protection Agency [EPA] National Institutes of Environmental Health Sciences [NIEHS] National Toxicology Program [NTP] U.S. Food and Drug Administration [FDA] Tox21 Assay Overview: The peroxisome proliferator-activated receptors (PPARs) are lipid-activated transcription factors of the nuclear receptor superfamily with three distinct subtypes namely PPAR alpha, PPAR delta (PPARd) and PPAR gamma. All these subtypes heterodimerizes with Retinoid X receptor (RXR) and have different physiological functions. […] To identify the compounds that activate PPAR-delta signaling, GeneBLAzer PPAR delta UAS-bla HEK293H cell line (Invitrogen, Carlsbad, CA, USA) containing a beta-lactamase reporter gene under the control of an Upstream Activator Sequence (UAS) was used to screen the Tox21 compound library. The cytotoxicity of the Tox21 compound library against the PPARd-bla cell line was tested in parallel by measuring the cell viability using CellTiter-Glo assay (Promega, Madison, WI) in the same wells.
Tox21 Assay Protocol Summary: PPARd-bla cells were dispensed at 3000 cells/6uL/well in 1536-well black wall/clear bottom plates using a Multidrop Combi (Thermo Fisher Scientific, Waltham, MA) dispenser. After the assay plates were incubated at 37 C and 5% CO2 for 5 h, 23 nL of compounds dissolved in DMSO, positive controls or DMSO only was transferred to the assay plate by a Pintool station (Kalypsys, San Diego, CA). The assay plates were incubated at 37C for 17 h. After 1 uL of LiveBLAzerTM B/G FRET substrate was added using a Bioraptr Flying Reagent Dispenser (FRD) workstation (Beckman Coulter, Indianapolis, IN, USA), the plates were incubated at room temperature for 2 h, and fluorescence intensity was measured by an Envision plate reader (PerkinElmer, Shelton, CT). For cell viability readout that measures cytotoxicity, 3 ul/well of CellTiter-Glo reagent was added into the assay plates using a Bioraptr FRD. After 30 min incubation at room temperature, the luminescence intensity in the plates was measured using a ViewLux plate reader (PerkinElmer).
With `C=C(C)C(=O)OCCOC1CC2CC1C1C=CCC21` (stereo not given) the outcome was “inactive”. For `N=C(N)N1CCc2ccccc2C1`, the activity change, negative = cytotoxicity was 3.73% [at 5.95 µM]. In the case of `CC[N+](C)(CC)CC`, the outcome is reported as “inactive”. For `COc1ccccc1N1CCN(CC(O)COc2cc(OC)c(OC)c(OC)c2)CC1` (stereo not given), the outcome was “inactive”. In the case of `Cc1nnc(C(=O)NC(C)(C)c2nc(C(=O)NCc3ccc(F)cc3)c(O)c(=O)n2C)o1`, the outcome is reported as “inactive”. For `O=C1CCCc2c(O)cccc21`, the outcome was “inactive”. With `CN(C)CCC[C@@]1(c2ccc(F)cc2)OCc2cc(C#N)ccc21` the outcome was “inactive”. In the case of `N=C(N)N`, the outcome is reported as “inactive”. For `CCCCCCCC(=O)N(C)C`, the outcome was “inactive”. With `CC(C)CC(=O)N[C@H](C(=O)N[C@H](C(=O)N[C@@H](CC(C)C)[C@@H](O)CC(=O)N[C@@H](C)C(=O)N[C@@H](CC(C)C)[C@@H](O)CC(=O)O)C(C)C)C(C)C` (Isovaleryl-VV[Sta]A[Sta]-OH) the outcome was “inactive”. For `CCCCN1C(=O)c2ccccc2C1=O`, the outcome was “inactive”. With `CC/C=C\CCCCCCCCCCOC(C)=O` the outcome was “inactive”. With `Cc1ccc2ccccc2n1` the outcome was “inactive”. With `CCCCCC(CC)OC(=O)CCCOc1ccc(Cl)cc1Cl` (stereo not given) the outcome was “inactive”. With `Nc1nc(Cl)cc(Cl)n1` the outcome was “inactive”. With `CC(C)(Sc1cc(C(C)(C)C)c(O)c(C(C)(C)C)c1)Sc1cc(C(C)(C)C)c(O)c(C(C)(C)C)c1` the outcome was “inactive”. For `CC1(C)S[C@@H]2[C@H](NC(=O)Cc3ccccc3)C(=O)N2[C@H]1C(=O)O` (tested in a mixture with another compound), the outcome was “inactive”. With `C=C(C)C(=O)OCCCC` the outcome was “inactive”. With `CCCCN=C(N)N=C(N)N` the outcome was “inactive”. In the case of `CC1=C(O)C(=O)CO1`, the outcome is reported as “inactive”. For `O=C(O)CCC(=O)Nc1ccc(S(=O)(=O)Nc2nccs2)cc1`, the outcome was “inactive”. For `CCOC(=O)CC`, the outcome was “inactive”. For `O=C(O)CCCCCCCCCC(=O)O`, the outcome was “inactive”. With `NC[C@H]1O[C@H](O[C@H]2[C@H](O)[C@@H](O[C@H]3O[C@H](CO)[C@@H](O)[C@H](N)[C@H]3O)[C@H](N)C[C@@H]2N)[C@H](N)[C@@H](O)[C@@H]1O` the outcome was “inactive”. With `O=S(=O)(O)c1cc(I)c(O)c2ncccc12` the outcome was “inactive”. For `CCCCCCCCCCCCCCCC(=O)OC`, the outcome was “inactive”. In the case of `O=P(O)(O)C(O)(Cc1cccnc1)P(=O)(O)O`, the outcome is reported as “inactive”. For `O=C(O)COc1ccc2ccccc2c1`, the outcome was “inactive”. With `CCCC(=O)CC` the outcome was “inactive”. In the case of `CC(=O)OC/C=C(/C)CCC=C(C)C`, the outcome is reported as “inactive”. For `Cc1cc(O)c(Cl)cc1C`, the outcome was “inactive”. With `CCCCCCCCCCCCCC(=O)OCC` the outcome was “inactive”. For `C[C@@H]1NC(=O)[C@@H](N)CNC(=O)[C@H](C2CCNC(N)=N2)NC(=O)/C(=C/NC(N)=O)NC(=O)[C@H](CNC(=O)C[C@@H](N)CCCN)NC1=O` (stereo not given in full), the activity change, negative = cytotoxicity was 14.7% [at 0.55 µM]. For `CN(C)c1ccncc1`, the outcome was “inactive”. With `CNCCc1ccccn1` the outcome was “inactive”. For `N[C@H]1C(O)O[C@H](CO)[C@@H](O)[C@@H]1O` (stereo not given in full), the outcome was “inactive”. In the case of `CC(C)(O)CCCC1=CCC(C=O)CC1` (stereo not given), the outcome is reported as “inactive”. With `C=CCCCCCCCCCCCCCC` the outcome was “inactive”. For `CCCCCCC(O)CO` (stereo not given), the outcome was “inactive”. In the case of `CCN(CC)CC`, the outcome is reported as “inactive”.

From PubChem BioAssay (Tox21)
On the % scale 0 is the no-effect control and ±100 the full control effect.
